Common to all, as to assay: universal protein binding microarray (PBM); transcription factors of Arabidopsis thaliana; high values mean tight binding
Holding throughout (details): protein: recombinant; tags: GST; chain copies: 2; dsDNA, one strand shown

The target of experiment [1] is T1, GST-ANAC092(1-176) (Arabidopsis thaliana, UniProt Q9FKA0 1-176).
T1 sequence: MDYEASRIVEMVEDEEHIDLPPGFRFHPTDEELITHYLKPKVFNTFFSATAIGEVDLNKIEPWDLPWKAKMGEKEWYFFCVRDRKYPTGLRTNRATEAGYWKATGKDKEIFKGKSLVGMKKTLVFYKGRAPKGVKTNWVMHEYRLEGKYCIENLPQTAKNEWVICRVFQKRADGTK
In outline:
(§1)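 Binding is expressed as the normalised enrichment score (E-score). Proteins carrying a GST tag, whether NAC-domain, full-length or DNA-binding-domain forms, were induced in cells, and zinc acetate was added for zinc-finger proteins. After purification on glutathione–Sepharose 4B and quantification by A280 or anti-GST western blot, each was applied in duplicate at 200 to 500 nM final to custom all-10-mer Agilent 4 × 180K arrays made double-stranded by primer extension. Gapped and ungapped 8-mers were scored.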

Experiment [2] has as its target T2, GST-ANAC019 NAC domain (Arabidopsis thaliana, UniProt Q9C932 14-162).
T2 sequence: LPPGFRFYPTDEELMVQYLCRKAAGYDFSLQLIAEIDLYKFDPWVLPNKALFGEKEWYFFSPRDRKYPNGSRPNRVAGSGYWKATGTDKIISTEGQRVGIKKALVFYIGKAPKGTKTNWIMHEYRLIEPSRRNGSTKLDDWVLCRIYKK
In outline:
as §1

The target in experiment [3] is T3, GST-ANAC055(1-171) (Arabidopsis thaliana, UniProt Q9LDY8 1-171).
T3 sequence: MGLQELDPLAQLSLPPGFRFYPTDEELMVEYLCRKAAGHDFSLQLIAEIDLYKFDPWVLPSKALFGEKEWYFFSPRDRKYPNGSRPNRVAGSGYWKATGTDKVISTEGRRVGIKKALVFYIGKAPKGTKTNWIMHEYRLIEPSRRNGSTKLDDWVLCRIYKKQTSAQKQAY
In outline:
as §1

For experiment [4], the target named is T4, GST-ATAF1 NAC domain (Arabidopsis thaliana, UniProt Q39013 7-158).
T4 sequence: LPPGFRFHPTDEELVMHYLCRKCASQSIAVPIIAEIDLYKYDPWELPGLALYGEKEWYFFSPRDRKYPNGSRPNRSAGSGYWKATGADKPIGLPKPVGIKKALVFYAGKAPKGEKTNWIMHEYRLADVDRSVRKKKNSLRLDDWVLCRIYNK
A digest of the protocol:
as §1

The target in experiment [5] is T5, GST-ANAC092(1-285) full length (Arabidopsis thaliana, UniProt Q9FKA0 1-285).
T5 sequence: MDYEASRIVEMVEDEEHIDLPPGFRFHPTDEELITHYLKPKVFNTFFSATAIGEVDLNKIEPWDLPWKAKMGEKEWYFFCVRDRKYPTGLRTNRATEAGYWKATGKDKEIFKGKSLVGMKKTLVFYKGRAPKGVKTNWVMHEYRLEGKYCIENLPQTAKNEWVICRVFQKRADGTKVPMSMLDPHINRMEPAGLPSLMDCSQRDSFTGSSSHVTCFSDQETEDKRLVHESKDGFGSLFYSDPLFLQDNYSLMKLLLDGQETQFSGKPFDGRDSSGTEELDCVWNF
In outline: as §1

Experiment [6] addresses T6, GST-NAP(1-166) (Arabidopsis thaliana, UniProt O49255 1-166).
T6 sequence: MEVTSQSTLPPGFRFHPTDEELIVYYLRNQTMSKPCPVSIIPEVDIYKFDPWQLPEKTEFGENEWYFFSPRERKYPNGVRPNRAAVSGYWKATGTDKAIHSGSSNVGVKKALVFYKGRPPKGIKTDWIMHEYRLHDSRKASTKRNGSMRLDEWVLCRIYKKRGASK
A digest of the protocol:
as §1

Experiment [7] concerns the target T7, GST-NST2(1-184) (Arabidopsis thaliana, UniProt Q9M274 1-184).
T7 sequence: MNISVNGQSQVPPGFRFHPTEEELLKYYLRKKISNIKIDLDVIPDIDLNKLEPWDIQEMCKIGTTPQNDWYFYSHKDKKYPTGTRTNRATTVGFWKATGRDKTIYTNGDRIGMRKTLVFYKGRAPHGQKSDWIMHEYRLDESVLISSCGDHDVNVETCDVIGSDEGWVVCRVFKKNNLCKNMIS
A digest of the protocol:
as §1

The target of experiment [8] is T8, GST-NTL8 NAC domain (Arabidopsis thaliana, UniProt Q9XIN7 14-156).
T8 sequence: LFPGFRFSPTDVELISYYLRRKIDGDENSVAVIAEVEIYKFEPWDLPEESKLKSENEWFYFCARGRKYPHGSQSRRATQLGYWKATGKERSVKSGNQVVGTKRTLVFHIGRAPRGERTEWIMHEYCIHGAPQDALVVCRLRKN
A digest of the protocol: as §1

Experiment [9] deals with T9, GST-SND1(1-203) (Arabidopsis thaliana, UniProt Q9LPI7 1-203).
T9 sequence: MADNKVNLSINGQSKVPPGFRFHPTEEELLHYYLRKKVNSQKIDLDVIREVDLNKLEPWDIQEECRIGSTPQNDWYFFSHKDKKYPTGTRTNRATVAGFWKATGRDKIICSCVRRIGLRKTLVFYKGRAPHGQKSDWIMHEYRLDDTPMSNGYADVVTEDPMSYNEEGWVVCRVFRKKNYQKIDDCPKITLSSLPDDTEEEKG
In outline: as §1

For experiment [10], the target named is T10, GST-VND3 NAC domain (Arabidopsis thaliana, UniProt Q9FH59 12-162).
T10 sequence: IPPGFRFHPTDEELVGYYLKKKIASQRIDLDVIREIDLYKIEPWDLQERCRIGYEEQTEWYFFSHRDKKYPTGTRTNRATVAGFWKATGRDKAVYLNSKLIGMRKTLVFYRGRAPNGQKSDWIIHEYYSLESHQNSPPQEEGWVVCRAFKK
A digest of the protocol:
as §1

The target of experiment [11] is T11, GST-VND7 NAC domain (Arabidopsis thaliana, UniProt Q9C8W9 9-158).
T11 sequence: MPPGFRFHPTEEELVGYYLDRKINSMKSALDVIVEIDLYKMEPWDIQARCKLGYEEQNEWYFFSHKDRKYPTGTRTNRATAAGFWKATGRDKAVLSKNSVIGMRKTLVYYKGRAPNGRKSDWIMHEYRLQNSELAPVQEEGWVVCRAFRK
A digest of the protocol:
as §1

For seven sequences, binding signal results are on record in paper PMC4081100, “A DNA-binding-site landscape and regulatory network analysis for NAC transcription factors in Arabidopsis thaliana”.

As to ACGGCAAT, the binding signal turned out to be 0.298 E-score in experiment [1]; 0.409 E-score in experiment [2]; 0.375 E-score in [3]; 0.283 E-score in experiment [4]; 0.366 E-score in experiment [5]; 0.236 E-score in [6]. The binding signal in experiment [7] came to 0.286 E-score; in experiment [8], 0.188 E-score; in experiment [9], 0.226 E-score; in experiment [10], 0.3 E-score; in experiment [11], 0.317 E-score.

On to AGACGTAA, for which the binding signal in experiment [1] came to 0.425 E-score; in [2], 0.453 E-score; in experiment [3] it was 0.389 E-score; in experiment [4], 0.437 E-score; in experiment [5], 0.424 E-score; in experiment [6], 0.456 E-score. The binding signal in [7] worked out at 0.282 E-score; in [8] it was 0.139 E-score; in experiment [9], 0.408 E-score; in experiment [10] it was 0.42 E-score; in experiment [11] it was 0.42 E-score.

For CTACGCAA, the binding signal was 0.427 E-score in experiment [1]; 0.316 E-score in experiment [2]; 0.207 E-score in [3]; 0.267 E-score in experiment [4]; 0.447 E-score in [5]; 0.196 E-score in [6]. For the same sequence, the binding signal was 0.364 E-score in experiment [7]; 0.126 E-score in experiment [8]; 0.488 E-score in experiment [9]; 0.365 E-score in experiment [10]; 0.349 E-score in [11].

Regarding CACGCCAA, the binding signal in [1] is 0.443 E-score; in experiment [2] it was 0.185 E-score; in experiment [3], 0.159 E-score; in experiment [4] it was 0.16 E-score; in [5], 0.451 E-score; in experiment [6], 0.114 E-score. The binding signal is 0.3 E-score in [7]; 0.0657 E-score in [8]; 0.334 E-score in experiment [9]; 0.0966 E-score in experiment [10]; 0.114 E-score in experiment [11].

Take ACGTTACC: the binding signal is 0.458 E-score in experiment [1]; 0.263 E-score in experiment [2]; 0.197 E-score in experiment [3]; 0.195 E-score in [4]; 0.467 E-score in [5]; 0.218 E-score in [6]. Besides, the binding signal in experiment [7] was 0.331 E-score; in [8], 0.384 E-score; in experiment [9], 0.462 E-score; in experiment [10], 0.249 E-score; in [11], 0.176 E-score.

Regarding ACGGAACC, the binding signal worked out at 0.361 E-score in experiment [1]; 0.454 E-score in experiment [2]; 0.446 E-score in experiment [3]; 0.38 E-score in [4]; 0.4 E-score in experiment [5]; 0.461 E-score in experiment [6]. Also, the binding signal in [7] worked out at 0.12 E-score; in [8], 0.172 E-score; in experiment [9] it was 0.235 E-score; in experiment [10], 0.382 E-score; in [11], 0.435 E-score.

For GTGCCGTA, the binding signal in experiment [1] was determined as 0.427 E-score; in [2], 0.467 E-score; in [3] it was 0.432 E-score; in experiment [4] it was 0.413 E-score; in experiment [5] it was 0.449 E-score; in experiment [6], 0.412 E-score. Further, the binding signal in [7] turned out to be 0.263 E-score; in experiment [8], 0.102 E-score; in [9], 0.377 E-score; in experiment [10], 0.443 E-score; in experiment [11], 0.453 E-score.
